A short description of assay [1]: binders of probe aFSTL3 on microarray, primary screen, stem cell growth factor project, biochemical, small-molecule microarray, fluorescence 635/667 (AID 1064).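 Further: measures binding of the biotinylated anti-FSTL3 antibody to printed compounds.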 The conditions noted are these: higher = more signal.
Assay [2] can be described thus: binders from COS7 lysate, DM2A8 probe, primary screen, torsin A project, cell lysate, small-molecule microarray, fluorescence 635/667 (AID 1065). The conditions noted are these: higher = more signal, COS7 lysate expressing mutant human TOR1A.
The nature of assay [3]: binders of probe aFGF2 on microarray, primary screen, stem cell growth factor project, biochemical, small-molecule microarray, fluorescence 635/667 (AID 1067).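 Further: measures binding of biotinylated aFGF2 protein to printed compounds on slides; z-score merges feature fluorescence and signal-to-noise across triplicate slides.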 The following applies: higher = more signal.
Assay [4] in a line: binders of probe aFGF10 on microarray, primary screen, stem cell growth factor project, biochemical, small-molecule microarray, fluorescence 635/667 (AID 1071).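 Further: score merges 667 nm spot intensity and signal to noise from triplicate slides.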 The following applies: higher = more signal.
Assay [5] concerns the target Neurogenic locus notch homolog protein 2 (Homo sapiens) (UniProt Q04721). Kind of assay: Notch2 binders on small-molecule microarrays, primary screen, biochemical, small-molecule microarray, 635 nm fluorescence, stem cell growth factors (AID 1073). The conditions noted are these: Notch2 binding, higher = more signal.
The target in assay [6] is Pro-neuregulin-1, membrane-bound isoform (Homo sapiens) (UniProt Q02297). Kind of assay: NRG1 binders on small-molecule microarrays, primary screen, psychiatric disease protein project, biochemical, small-molecule microarray, fluorescence 635/667 (AID 1075).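 Further: score combines 667 nm spot fluorescence with signal to noise.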 The following applies: NRG1 binding, 635 nm fluorescence, higher = more signal.
In assay [7] the test system is Neuregulin-1 EGF-like domain. Kind of assay: binders of neuregulin-1 EGF-like domain, primary screen, biochemical, small-molecule microarray, 635 nm fluorescence (AID 1081).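 Further: binding of the protein to compounds printed on small-molecule microarray slides.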 The following applies: small-molecule microarray binding, higher = more signal.
A short description of assay [8]: FRG1 promoter luciferase signal modulators, primary screen, FRG1 inhibition for FSHD, cell-based, C2C12 myotubes, firefly/Renilla luciferase, luminescence (AID 1084). The following applies: higher = more signal, called active from +8 up or from −8 down.
Assay [9] is described as follows: binders of probe aFST on microarray, primary screen, stem cell growth factor project, biochemical, small-molecule microarray, fluorescence 635/667 (AID 1086).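 Further: score merges 667 nm fluorescence with signal-to-noise of each printed compound spot.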 The following applies: higher = more signal.
Assay [10] can be described thus: binders of probe aHhip on microarray, primary screen, stem cell growth factor project, biochemical, small-molecule microarray, fluorescence 635/667 (AID 1087).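 Further: score merges spot fluorescence at 667nm with spot signal to noise ratio.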 The conditions noted are these: higher = more signal.
For assay [11], the system named is PRMT1 (protein arginine N-methyltransferase 1). Kind of assay: PRMT1 binders on small-molecule microarrays, primary screen, biochemical, small-molecule microarray, 635 nm fluorescence (AID 1088).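 Further: binding of Prmt1 protein to compounds spotted on small-molecule microarray slides.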 The conditions noted are these: small-molecule microarray binding, higher = more signal.
Assay [12] in a line: yeast growth modulation, basal conditions, primary screen, YJM789 clinical isolate, OD600, 24 h (AID 1089).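 Further: growth of clinical yeast isolate S. cerevisiae YJM 789 seeded 1000 cells per well; test concentration not given here.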 The following applies: S. cerevisiae YJM789 growth, higher = more signal, called active from +8 up or from −8 down.
Assay [13] is described as follows: fission yeast growth modulation, primary screen, strain 972, OD600, 24 h, no modulator (AID 1090).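 Further: basal condition with compound alone and no growth modifier present; test concentration not given here.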 The conditions noted are these: S. pombe 972 growth, higher = more signal, called active from +8 up or from −8 down.
Assay [14] can be described thus: S. cerevisiae growth modulation with rapamycin, primary screen, strain BY4716, OD600, 96 h (AID 1091). Further: test concentration not given here. The conditions noted are these: higher = more signal, called active from +8 up or from −8 down.
Assay [15] addresses Torsin-1A-interacting protein 2 (Homo sapiens) (UniProt Q8NFQ8). Nature of the assay: LULL1 binders on small-molecule microarray, primary screen, cell lysate, human LULL1 lysate, 635/667 nm fluorescence (AID 1092).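 Further: probe is lysate of COS7 cells overexpressing human LULL1; score merges per-feature 667 nm fluorescence with signal-to-noise.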 The conditions noted are these: hLULL1 lysate binding, 635 nm fluorescence, higher = more signal.
The nature of assay [16]: E. coli growth modulation, two-sided OD650, primary screen, E. coli filamentation project, strain DRC41, 24 h (AID 1093).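 Further: MC1000 strain lacking acrAB efflux and sulA so SOS filamentation is blocked; test concentration not given here.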 The conditions noted are these: OD650, 24 h, higher = more signal, called active from +8 up or from −8 down.
Assay [17] in a line: small-molecule microarray binders of probe aLefty2, primary screen, biochemical, biotinylated probe, 635/667 nm fluorescence (AID 1094).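 Further: score merges spot fluorescence near 667 nm with spot signal-to-noise ratio.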 The conditions noted are these: higher = more signal.
The subject of assay [18] is Noggin (protein binding on small-molecule microarray). Nature of the assay: Noggin binders on small-molecule microarray, primary screen, biochemical, 635/667 nm fluorescence (AID 1095).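 Further: score merges 667 nm feature fluorescence with signal to noise over triplicate slides.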 The conditions noted are these: 635 nm fluorescence, higher = more signal.
Assay [19] concerns the target Neurogenic locus notch homolog protein 3 (Homo sapiens) (UniProt Q9UM47). Nature of the assay: NOTCH3 binders on small-molecule microarray, primary screen, biochemical, 635/667 nm fluorescence (AID 1096). The conditions noted are these: NOTCH3 binding, 635 nm fluorescence, higher = more signal.
The nature of assay [20]: small-molecule microarray binders of probe aEGFR, primary screen, biochemical, biotinylated probe, 635/667 nm fluorescence (AID 1097).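 Further: probe is a biotinylated anti-EGFR antibody binding compounds printed on slides; score combines fluorescence near 667 nm and signal to noise of each spot.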 The conditions noted are these: higher = more signal.

Activity calls are given as the source filed them.

Neurogenic locus notch homolog protein 3 (Homo sapiens), sequence (Q9UM47 whole entry, looked up): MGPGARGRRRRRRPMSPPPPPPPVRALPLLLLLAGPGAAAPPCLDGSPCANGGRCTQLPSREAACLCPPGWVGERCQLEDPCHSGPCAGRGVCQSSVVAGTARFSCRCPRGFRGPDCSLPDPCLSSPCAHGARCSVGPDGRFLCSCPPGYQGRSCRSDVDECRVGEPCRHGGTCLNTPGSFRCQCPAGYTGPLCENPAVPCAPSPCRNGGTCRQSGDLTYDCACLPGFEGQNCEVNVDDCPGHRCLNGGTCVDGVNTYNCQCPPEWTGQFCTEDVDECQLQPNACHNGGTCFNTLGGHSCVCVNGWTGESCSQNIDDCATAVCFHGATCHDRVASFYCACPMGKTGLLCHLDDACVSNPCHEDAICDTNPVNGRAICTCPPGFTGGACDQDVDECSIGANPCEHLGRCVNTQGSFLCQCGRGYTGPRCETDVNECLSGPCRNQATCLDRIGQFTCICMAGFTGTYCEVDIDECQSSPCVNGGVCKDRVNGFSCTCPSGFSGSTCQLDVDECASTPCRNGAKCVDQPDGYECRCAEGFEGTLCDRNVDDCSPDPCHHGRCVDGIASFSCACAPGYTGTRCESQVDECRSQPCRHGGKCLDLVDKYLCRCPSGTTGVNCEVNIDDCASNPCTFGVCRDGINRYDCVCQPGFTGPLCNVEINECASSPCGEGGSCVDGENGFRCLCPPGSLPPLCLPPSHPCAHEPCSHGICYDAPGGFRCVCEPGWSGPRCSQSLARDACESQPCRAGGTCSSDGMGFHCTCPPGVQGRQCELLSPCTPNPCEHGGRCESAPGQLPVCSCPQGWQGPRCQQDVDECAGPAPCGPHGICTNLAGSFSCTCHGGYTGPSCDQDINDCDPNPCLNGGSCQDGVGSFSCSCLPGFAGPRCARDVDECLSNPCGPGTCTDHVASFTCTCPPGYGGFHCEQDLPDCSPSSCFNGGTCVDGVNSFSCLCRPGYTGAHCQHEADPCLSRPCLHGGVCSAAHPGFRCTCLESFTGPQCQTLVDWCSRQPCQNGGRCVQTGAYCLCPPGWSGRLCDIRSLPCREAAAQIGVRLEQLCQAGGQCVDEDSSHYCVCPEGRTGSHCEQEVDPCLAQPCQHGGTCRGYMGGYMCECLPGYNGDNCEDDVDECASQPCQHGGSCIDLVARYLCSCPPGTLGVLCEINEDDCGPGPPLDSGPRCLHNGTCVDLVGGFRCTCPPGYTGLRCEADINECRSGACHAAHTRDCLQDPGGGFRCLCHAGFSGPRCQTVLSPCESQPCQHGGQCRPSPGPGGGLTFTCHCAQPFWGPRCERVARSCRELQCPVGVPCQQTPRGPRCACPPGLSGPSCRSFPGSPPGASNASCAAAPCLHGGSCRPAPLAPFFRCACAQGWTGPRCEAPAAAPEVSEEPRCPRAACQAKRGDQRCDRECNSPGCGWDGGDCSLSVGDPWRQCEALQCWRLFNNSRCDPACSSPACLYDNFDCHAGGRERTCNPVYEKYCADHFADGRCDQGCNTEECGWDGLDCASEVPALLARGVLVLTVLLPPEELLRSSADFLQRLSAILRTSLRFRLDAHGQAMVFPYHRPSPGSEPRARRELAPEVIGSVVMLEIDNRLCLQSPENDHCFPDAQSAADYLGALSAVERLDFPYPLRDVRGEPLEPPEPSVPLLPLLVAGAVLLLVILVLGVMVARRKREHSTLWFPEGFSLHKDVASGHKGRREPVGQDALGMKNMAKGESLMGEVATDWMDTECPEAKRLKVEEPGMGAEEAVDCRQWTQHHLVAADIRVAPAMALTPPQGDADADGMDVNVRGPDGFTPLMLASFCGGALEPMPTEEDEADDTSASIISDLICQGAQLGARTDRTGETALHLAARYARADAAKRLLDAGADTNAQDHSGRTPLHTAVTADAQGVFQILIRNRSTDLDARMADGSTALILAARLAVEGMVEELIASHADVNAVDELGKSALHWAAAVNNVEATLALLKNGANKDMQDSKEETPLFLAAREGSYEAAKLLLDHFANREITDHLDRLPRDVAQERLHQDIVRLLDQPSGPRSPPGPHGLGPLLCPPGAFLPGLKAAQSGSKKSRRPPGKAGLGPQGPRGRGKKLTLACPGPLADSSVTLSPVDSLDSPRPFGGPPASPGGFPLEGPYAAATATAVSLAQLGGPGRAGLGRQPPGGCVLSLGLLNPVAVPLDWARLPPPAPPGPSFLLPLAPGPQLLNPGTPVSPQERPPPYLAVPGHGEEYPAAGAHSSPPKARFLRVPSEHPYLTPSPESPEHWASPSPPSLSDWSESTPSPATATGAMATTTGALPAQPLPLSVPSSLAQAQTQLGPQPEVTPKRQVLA
Neurogenic locus notch homolog protein 2 (Homo sapiens), sequence (Q04721 whole entry, looked up, canonical isoform): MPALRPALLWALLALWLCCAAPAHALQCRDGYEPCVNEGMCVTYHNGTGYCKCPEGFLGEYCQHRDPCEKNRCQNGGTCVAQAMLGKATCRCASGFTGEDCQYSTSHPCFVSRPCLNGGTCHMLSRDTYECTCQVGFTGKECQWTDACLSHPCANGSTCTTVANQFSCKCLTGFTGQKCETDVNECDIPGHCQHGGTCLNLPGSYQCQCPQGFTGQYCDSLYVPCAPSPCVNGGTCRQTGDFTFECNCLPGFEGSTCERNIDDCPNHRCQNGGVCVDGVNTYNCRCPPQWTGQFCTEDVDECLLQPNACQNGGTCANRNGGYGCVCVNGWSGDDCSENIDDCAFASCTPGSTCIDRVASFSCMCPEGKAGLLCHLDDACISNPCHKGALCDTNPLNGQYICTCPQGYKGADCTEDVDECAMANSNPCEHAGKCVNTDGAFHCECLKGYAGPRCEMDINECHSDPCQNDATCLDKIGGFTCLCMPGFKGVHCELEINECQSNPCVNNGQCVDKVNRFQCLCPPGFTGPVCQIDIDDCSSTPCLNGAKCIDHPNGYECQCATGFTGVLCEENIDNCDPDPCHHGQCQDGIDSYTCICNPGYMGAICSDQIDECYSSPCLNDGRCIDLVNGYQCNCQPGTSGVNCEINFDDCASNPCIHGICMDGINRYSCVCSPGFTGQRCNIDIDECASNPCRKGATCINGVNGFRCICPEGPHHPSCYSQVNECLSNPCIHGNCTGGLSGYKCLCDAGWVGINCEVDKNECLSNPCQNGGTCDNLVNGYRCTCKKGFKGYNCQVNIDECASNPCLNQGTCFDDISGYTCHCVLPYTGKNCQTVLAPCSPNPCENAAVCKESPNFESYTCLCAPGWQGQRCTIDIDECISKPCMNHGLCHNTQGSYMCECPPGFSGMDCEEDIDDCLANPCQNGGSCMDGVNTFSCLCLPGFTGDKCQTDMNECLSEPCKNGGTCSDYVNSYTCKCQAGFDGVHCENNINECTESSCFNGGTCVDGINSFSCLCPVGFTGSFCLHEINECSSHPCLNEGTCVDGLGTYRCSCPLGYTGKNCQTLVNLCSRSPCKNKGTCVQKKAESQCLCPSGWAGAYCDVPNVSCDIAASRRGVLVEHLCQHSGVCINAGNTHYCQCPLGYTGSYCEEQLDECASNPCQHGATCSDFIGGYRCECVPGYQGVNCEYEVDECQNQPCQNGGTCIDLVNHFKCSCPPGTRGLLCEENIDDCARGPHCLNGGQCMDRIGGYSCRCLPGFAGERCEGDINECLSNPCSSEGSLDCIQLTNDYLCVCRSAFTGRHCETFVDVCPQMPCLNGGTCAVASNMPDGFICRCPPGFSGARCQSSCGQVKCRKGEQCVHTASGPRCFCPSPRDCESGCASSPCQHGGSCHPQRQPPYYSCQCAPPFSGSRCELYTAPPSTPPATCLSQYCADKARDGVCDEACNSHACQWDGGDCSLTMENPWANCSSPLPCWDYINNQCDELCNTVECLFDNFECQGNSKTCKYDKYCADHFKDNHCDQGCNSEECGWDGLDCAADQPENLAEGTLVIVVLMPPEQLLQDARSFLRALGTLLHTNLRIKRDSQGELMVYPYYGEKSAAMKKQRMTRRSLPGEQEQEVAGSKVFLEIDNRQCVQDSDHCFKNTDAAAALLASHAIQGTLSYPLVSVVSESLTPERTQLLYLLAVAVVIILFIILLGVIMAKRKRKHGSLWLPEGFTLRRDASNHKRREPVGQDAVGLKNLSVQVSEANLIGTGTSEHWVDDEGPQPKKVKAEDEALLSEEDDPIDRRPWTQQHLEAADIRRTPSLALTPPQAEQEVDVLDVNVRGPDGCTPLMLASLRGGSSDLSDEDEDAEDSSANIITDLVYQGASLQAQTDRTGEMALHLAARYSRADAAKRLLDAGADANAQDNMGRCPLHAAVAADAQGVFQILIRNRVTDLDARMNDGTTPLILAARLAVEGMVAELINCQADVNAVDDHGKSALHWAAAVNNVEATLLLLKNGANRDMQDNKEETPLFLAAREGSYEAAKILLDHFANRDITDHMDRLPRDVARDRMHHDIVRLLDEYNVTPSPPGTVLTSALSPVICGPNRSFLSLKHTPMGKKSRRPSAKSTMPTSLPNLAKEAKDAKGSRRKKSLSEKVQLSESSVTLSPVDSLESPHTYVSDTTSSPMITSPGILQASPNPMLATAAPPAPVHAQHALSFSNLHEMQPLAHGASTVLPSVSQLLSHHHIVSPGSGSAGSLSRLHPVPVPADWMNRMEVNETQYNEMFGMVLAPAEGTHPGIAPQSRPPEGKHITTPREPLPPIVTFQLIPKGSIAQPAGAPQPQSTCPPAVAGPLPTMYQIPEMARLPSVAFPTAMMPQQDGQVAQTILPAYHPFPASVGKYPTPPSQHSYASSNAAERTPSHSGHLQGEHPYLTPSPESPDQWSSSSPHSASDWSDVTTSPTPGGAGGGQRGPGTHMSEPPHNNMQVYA

Take `CN(C)CCCC[C@@H]1NC(=O)[C@H]2C[C@@H](C(=O)NCCCCCNC(=O)CS)[C@@H](c3ccc(O)cc3)N2C1=O`: the composite z-score in [1] is 0.594; in assay [2], -0.149; in assay [3], -0.203; in [4] it was -0.122; in [5] it was -1.21; in assay [6] it was 0.356. Besides, the composite z-score was -0.458 in assay [7]; -0.576 in [9]; -0.134 in assay [10]; -0.97 in assay [11]; 0.134 in assay [15]; 0.0601 in [17]. For the same compound, the composite z-score in assay [18] is -0.673; in assay [19] it was -0.0464; in assay [20], -0.167. Moreover, the z-score is 0.348 (inactive) in assay [8]; 0.428 (inactive) in assay [12]; -0.578 (inactive) in assay [13]; -0.52 (inactive) in [14]; 0.702 (inactive) in [16].

As for `CO[C@H]1O[C@H](CO)[C@@H](OC(=O)Nc2ccccc2-c2ccccc2)[C@H](OC(=O)Nc2ccccc2-c2ccccc2)[C@H]1OC(=O)Nc1ccccc1-c1ccccc1`, the composite z-score in [1] was -0.0136; in assay [2], 1.68; in assay [3], 0.17; in assay [4] it was 1.17; in assay [5], 1.4; in assay [6], 0.885. For the same compound, the composite z-score in assay [7] was found to be 1.42; in assay [9], 0.374; in assay [10] it was 0.245; in [11], 1.54; in assay [15], 3.23; in [17], 0.115. Moreover, the composite z-score in assay [18] is 0.65; in assay [19] it was 1.08; in assay [20] it was 0.0553. In addition, the z-score in assay [8] is 0.849 (inactive); in assay [12], 3.06 (inactive); in assay [13], 2.48 (inactive); in [14], 10.6 (active); in assay [16] it was 0.956 (inactive).

Take `CC(=O)N1Cc2ccccc2C[C@@]2(N=C(c3ccc(OCCCO)cc3)O[C@H]2c2ccccc2)C1=O`: the composite z-score in [1] amounted to 0.136; in assay [2], 0.0287; in [3], 0.0933; in assay [4], 0.145; in assay [5], 1.09; in [6] it was 1.54. Moreover, the composite z-score in assay [7] was 1.31; in assay [9], 1.55; in assay [10], -0.393; in assay [11], 1.53; in [15] it was 3.32; in assay [17], 0.215. For the same compound, the composite z-score is 1.47 in assay [18], 1.11 in assay [19] and 0.107 in assay [20]. In addition, the z-score is -3.53 (inactive) in assay [8]; -3.56 (inactive) in assay [12]; -3.68 (inactive) in assay [13]; 17.1 (active) in [14]; 1.5 (inactive) in [16].

`[N-]=[N+]=NCc1ccccc1C[C@]1(C(=O)NCC(O)CO)COC(c2ccc(OCCCO)cc2)=N1` (stereo not given in full): the composite z-score is 1.11 in assay [1]; 2.19 in [2]; -0.033 in [3]; -0.329 in assay [4]; 0.7 in assay [5]; 1 in [6]. The composite z-score in [7] was 0.691; in assay [9], 1.1; in assay [10], -0.318; in assay [11], 0.638; in [15], 2.54; in assay [17], 0.841. For the same compound, the composite z-score was -0.185 in [18], -0.172 in assay [19] and 0.204 in [20]. In addition, the z-score is -1.03 (inactive) in [8]; -0.319 (inactive) in assay [12]; -3.05 (inactive) in [13]; 0.113 (inactive) in assay [14]; 1.34 (inactive) in assay [16].

As for `C=C[C@@H](C)[C@@H](OC(=O)Nc1ccc(OC)cc1)c1ccc(O)c2ccccc12`, the composite z-score is -0.262 in assay [1]; 0.173 in assay [2]; -0.0423 in assay [3]; 0.245 in assay [4]; -0.11 in assay [5]; 0.543 in [6]. Also, the composite z-score in [7] is 1.03; in assay [9], 0.105; in [10], -0.128; in assay [11], 0.906; in assay [15], 1.15; in assay [17], -0.17. The composite z-score in [18] was 1.15; in [19], 0.514; in [20], -0.116. The z-score was 2.58 (inactive) in assay [8]; -24.7 (active) in [12]; -20.9 (active) in assay [13]; -3.73 (inactive) in [14]; 1.02 (inactive) in assay [16].
